According to ChEMBL document CHEMBL4513216, “Probing the Open Global Health Chemical Diversity Library for Multistage-Active Starting Points for Next-Generation Antimalarials” (ACS Infect Dis, 2020):
Screen size: about 69,000 compounds; about 8,600 (12%) showed an effect of 50% or more. The sample holds strong results, similar compounds and a random draw of the others, so the mix is not that of the screen.

Test system: Plasmodium berghei
Experiment: Screen against P. berghei liver stage (PbLuc), transformed with Luciferase, at 10uM
Format: functional, HepG2
Details: tested at 10 uM

| Compound | INHIBITION [%] |
| --- | --- |
| Cn1c(CCN2CCN(CCc3ccccc3)CC2)nc2ccccc21 | 49.9 |
| Cc1ccc(Nc2nccc(C3CCN(CC(N)=O)C3)n2)nc1 (stereo not drawn) | 88.1 |
| Cc1nn(C)c(N2CCOCC2)c1CNCc1ccccc1CO | -25.9 |
| Cc1csc2ncc(-c3ccnc(N4CCC[C@H](C(N)=O)C4)n3)c(=O)n12 | 64.9 |
| CNc1cccc(C2CCCN(Cc3ncc[nH]3)C2)n1 (stereo not drawn) | 15.9 |
| Cc1cc(C)n(CC2CCCN2C(=O)c2cccn3ccnc23)n1 (stereo not drawn) | 15.32 |
| CCc1ccc2c(c1)C(CCNC(=O)CCc1ccsc1)C(=O)N2 (stereo not drawn) | 26.7 |
| CCOC(=O)CC(C)NC(=O)c1cn(Cc2ccccc2F)nn1 (stereo not drawn) | -44.2 |
| COc1cccc(N2CCN(Cc3cc(C)cc(F)c3)CC2=O)c1 | 11.3 |
| Cc1cccc(CNC(=O)N(CCCO)C2CCc3ccccc32)n1 (stereo not drawn) | -14.6 |
| Cc1ccc2c(c1)CCC2NCc1c(C)nn(CCO)c1C (stereo not drawn) | -40.4 |
| O=C(CCC1CCCCC1)NCc1nnc2ccccn12 | -18.7 |
| c1cnc(N2CCCC3(COCCN(c4nncs4)C3)C2)cn1 (stereo not drawn) | 17.5 |
| CCc1nc(CCNC(=O)Nc2ccc(C(=O)NC)cc2C)cs1 | 1.28 |
| COc1ncccc1CN1C[C@@H]2COC[C@]2(COc2ccccn2)C1 | -32 |
| CCN(Cc1ccncc1)CC1(O)CCN(C(=O)c2ccccc2C)C1 (stereo not drawn) | 23.2 |
| c1cc(-c2cscn2)cc(N2CCC(NCCc3cccs3)CC2)c1 | 75.5 |
| CCOCCOC(C)C(=O)NCc1ccc(N2CCCCC2)cc1 (stereo not drawn) | 21.7 |
| CC(C)(C)OC(=O)N[C@@H]1C[C@@H](O)CN(C(=O)c2cccc(F)c2)C[C@H]1O | 4.41 |
| CN(C)CCO[C@H]1CN(Cc2ccc3c(c2)OCO3)[C@@H]2COC[C@H]12 | 33 |
| CCc1nnc2n1CC(CNCc1nc(C)c(C)o1)CC2 (stereo not drawn) | -8.22 |
| O=C1N(c2ccsc2)CCC12CCCN(Cc1cccnc1)C2 (stereo not drawn) | -18.2 |

| Compound | INHIBITION [%] |
| --- | --- |
| Nc1nccc(N[C@H]2CN(CC(=O)NC3CCCCC3)C[C@@H]2C2CC2)n1 | 56.2 |
| CCC(O)CN(CC(=O)Nc1cc(C)no1)c1ccccc1 (stereo not drawn) | 16.8 |
| CCN1CCn2c(-c3cccc(F)c3)cnc2C12CCN(C(C)=O)CC2 | 85.2 |
| Cc1cccc(N2CCOCC3(C2)CN(c2cncnc2)C(=O)CO3)n1 (stereo not drawn) | 33.5 |
| OC1CCCN(Cc2ccc(F)c3cccnc23)C1 (stereo not drawn) | 54.4 |
| CN1[C@H](CN2CCCC2)C[C@@H]2CN(C(=O)Cc3cccs3)CC[C@@H]21 | 49.1 |
| Cc1nnc(C(C)N2CCCN(Cc3ccc(C#N)cc3)CC2)o1 (stereo not drawn) | 24 |
| Fc1cnc(N2CCC3(CCCN(c4nncs4)C3)C2)nc1 (stereo not drawn) | 4.68 |
| CCn1cnnc1C1CCN(C(=O)c2cnc3ccccc3n2)CC1 | 21.3 |
| Cn1c(C2CCCN2C(=O)c2cn(CCN)nn2)nc2ccccc21 (stereo not drawn) | 28 |
| COc1cc(N2C[C@H]3CC[C@@H](C2)N(CC2CCC2)C3=O)ncn1 | 2.15 |
| Cc1ccc(N2CCN(Cc3ccccc3)C3(CCNCC3)C2=O)cn1 | 8.31 |
| CCn1nc(C)c2nc(C(C)C)nc(NCCCn3cccn3)c21 | 50.7 |
| O=C1CC[C@H](C(=O)Nc2cnn(-c3ccccc3Br)c2)N1 | 30 |
| Cc1cnc(C)c(-c2cc(O)c3c(c2)CN(Cc2nccs2)CCO3)n1 | -16.9 |
| Cc1cc(C(=O)N2CCCC(c3ccc(C(=O)O)cc3)C2)c(C)o1 (stereo not drawn) | 9.52 |
| Cc1cc(NC(=O)c2ccc(CN3CC[C@H](O)C3)cc2)ccc1F | 90.3 |
| CN(C)CCN(Cc1ccccc1)C(=O)C1=NNC(=O)CC1 | 18 |
| CCCC(=O)NCCc1nc2cc(-c3ccc(OC)cc3)ncn2n1 | -3 |
| Cc1nc(C(C)n2cc3[nH]cccc-3c2=O)cs1 (stereo not drawn) | 33.7 |
| O=C(Nc1cccnc1N1CCSCC1)c1cc2c(s1)CCCCC2 | 19.8 |
| Cc1ccc2c(n1)N(CCN(C)C)CCN(C(=O)N1CCOCC1)C2 | 18.3 |

| Compound | INHIBITION [%] |
| --- | --- |
| N#Cc1ccccc1CN(CCO)Cc1ccsc1 | 36.4 |
| Cc1nc(CCN2CCC(Oc3ccccc3F)CC2)c(C)s1 | 82.4 |
| COc1cc(CNCCc2cnn(C)c2)cc(OC)c1OC | 31.55 |
| COc1cc2nc3n(c(=O)c2cc1OC)CCN(C(=O)C(C)(C)C)CC3 | 32.3 |
| c1coc(-c2[nH]c3ncccc3c2CN2CCCOCC2)c1 | 50.1 |
| CCCS(=O)(=O)N1CCN(CCOC)c2nc(C)ccc2C1 | 29.8 |
| COc1ccccc1CC(=O)N1C[C@@H]2CC[C@H]1CN(Cc1cscn1)C2 | 29.6 |
| CCSCCC(=O)Nc1ncn(Cc2ccccc2)n1 | 42 |
| COCCCNC(=O)NCc1ccc(C)cc1 | 48.8 |
| COc1c(C2CCCN2Cc2cc(C)no2)c(C)nn1C (stereo not drawn) | 0.938 |
| CS(=O)(=O)NC(=O)c1ccn(-c2ccc(Cl)c(Cl)c2)n1 | -43.9 |
| Cn1nccc1-c1cccc(CC2CCN(S(C)(=O)=O)C2)n1 (stereo not drawn) | 12.905 |
| Cc1[nH]ncc1C(=O)N1CCCC(c2ccn[nH]2)C1 (stereo not drawn) | 23.5 |
| CC(C)CC(=O)N1CC(=O)c2sc(NCCc3ccccc3)nc2C1 | 35.2 |
| Cc1cc(NC(=O)C(C)C)n(-c2nc(C)c(C)c(=O)[nH]2)n1 | 93.2 |
| Cn1ccc(C(=O)N2CCOC(c3ccccn3)C2)cc1=O (stereo not drawn) | -5.71 |
| O=C(C1CCOC1)N1C[C@H]2CN(c3ccccc3)C(=O)[C@H]2C1 (stereo partly drawn) | 52.6 |
| Cc1ccc(CN(Cc2ccccn2)C(=O)[C@H]2CC[C@@H](N)C2)s1 | 60.8 |
| Cc1nnc([C@H]2C[C@H]3OCC[C@H]3N(S(=O)(=O)C3CC3)C2)o1 | 26 |
| O=c1n(CCSCCOc2ccc(Br)cc2)nc2ccccn12 | 2.49 |
| Cn1nc(C2CCCN(Cc3cccc(F)c3)C2)c2nccnc21 (stereo not drawn) | 31.3 |
| Fc1cccc(Cl)c1CNCCCOc1ccccn1 | 2.61 |

| Compound | INHIBITION [%] |
| --- | --- |
| O=C(CCc1ccccc1F)NC1CCCN(c2ccccn2)C1 (stereo not drawn) | -40.55 |
| Cc1[nH]ccc1C(=O)Nc1cccc(CN2CCC(CO)CC2)c1 | 25.3 |
| CN1CCCN(c2nccc(-c3c[nH]nc3C3CCCCC3)n2)CC1 | 68.9 |
| CN(C)C(=O)C1CCC2(CCN(Cc3cnn(C)c3)CC2)C1 (stereo not drawn) | 55.5 |
| c1cc2c(cc1Cn1cc(C3CCCNC3)nn1)CCCO2 (stereo not drawn) | 16.7 |
| CN(Cc1ccncc1)C1COC2(CCN(Cc3cccs3)CC2)C1 (stereo not drawn) | 4.57 |
| O=C1CCC2(CCOC2)CN1CCCOc1cccnc1 (stereo not drawn) | -0.897 |
| Cn1nc(-c2ccc(F)cc2)cc1C(=O)NCCn1ccnc1 | -0.232 |
| CCOc1ccnc(N2CCN(C(=O)c3cnc[nH]3)CC2)n1 | 31.8 |
| COC(=O)CCCC(=O)N1CCC(CO)(CCc2ccccc2)CC1 | 30.7 |
| Cc1ccc(CN2CCCC(c3nn(C)c4nccnc34)C2)s1 (stereo not drawn) | 37.6 |
| Cc1nc2c(c(NC3CC3)n1)CCN(C(=O)C1(C#N)CC1)CC2 | 68.4 |
| COc1cc(C)sc1C(=O)NCCC(=O)N(C)c1ccccc1 | 78.2 |
| CC(C)Oc1ncccc1CNC(=O)NC1CCOc2ccccc21 (stereo not drawn) | 42.9 |
| CC(C)(C)C(=O)NS(=O)(=O)c1ccc(C#N)cc1C(F)(F)F | 39.2 |
| COCCN1C(=O)[C@@H]2CC[C@H]1CN(Cc1nnc(-c3ccccc3)o1)C2 | -24.5 |
| CCn1cc2c(n1)CN(C(=O)c1ccncc1)CC2COCC1CC1 (stereo not drawn) | -30.1 |
| CCc1nc(C(=O)N2CCN(CC)CC2)nn1-c1ccccc1Cl | 4.52 |
| Cc1ccc(CN(C)CC2(O)CCCN(C)C2)o1 (stereo not drawn) | -12.7 |
| O=C1NC(c2ccccc2)=N[C@@]12CC[C@@H]1CN(CC3CC3)C[C@@H]12 | 44.2 |
| CC(=O)N(Cc1ncc(C)o1)C1CCN(CCn2cccn2)C1 (stereo not drawn) | 40.8 |
| Clc1ccc(-c2cnc(CNC3CCc4ncnn4C3)o2)cc1 (stereo not drawn) | 39.6 |

| Compound | INHIBITION [%] |
| --- | --- |
| CCOc1ccccc1CNC1CCCN(Cc2noc(C)n2)C1 (stereo not drawn) | 21.5 |
| COCCNc1ccccc1CNC(=O)NCc1cnc(C)s1 | 52.1 |
| O=C1CCN(CCS(=O)(=O)c2ccc(Cl)cc2)CCN1 | 7.43 |
| CSc1nc2ncc3c(=O)n(CCN4CCCCC4)ccc3n2n1 | 51 |
| CCn1cc(NS(=O)(=O)c2ccc(Br)s2)c(C(N)=O)n1 | 61.6 |
| O=S(=O)(C1CC1)N1Cc2nccn2CC(Cn2cncn2)C1 (stereo not drawn) | 68.3 |
| COc1ncccc1CN1CCC2(CCCN2S(C)(=O)=O)CC1 | 45.2 |
| CC(=O)NS(=O)(=O)c1ccc(F)cc1C(F)(F)F | 35 |
| CCN(CC)CCNc1c(-c2ccccc2)c(=O)c1=O | 4.07 |
| Cc1ccc(Cn2ccc(NS(C)(=O)=O)n2)cc1 | -36.5 |
| Cc1nn(C)cc1-c1cc(-c2cn(C)nc2C)n(CC(=O)NC2CC2)n1 | 15.2 |
| Cc1nc[nH]c1CN1C[C@H]2CC[C@@H](C1)N(C(=O)CCc1cnn(C)c1)C2 | 40.1 |
| COc1ccc(N2CCNC(C(N)=O)C2)cc1 (stereo not drawn) | 7.19 |
| Cc1nc(CN2CCO[C@@H]3CN(Cc4cccs4)C[C@@H]3C2)cs1 | 37.3 |
| CC(=O)N1CCCC(c2ccc(Cc3ccccc3)cn2)C1 (stereo not drawn) | 37.6 |
| CC(C)=CCN1C[C@@H]2CC[C@H]1CN(Cc1coc(C)n1)C2 | 55 |
| c1ccc(-c2cccc(-c3ccn(CCN4CCCCC4)n3)c2)nc1 | 48.4 |
| CN1CCCC(Cc2cncc(C(=O)NC3CC3)c2)C1 (stereo not drawn) | 8.72 |
| Cc1nc(O)cc(C2CCN(Cc3cccc(F)c3F)C2)n1 (stereo not drawn) | 25 |
| Cc1cccc(CN2C(=O)CCC23CCN(C(=O)c2ccco2)CC3)n1 | -24.5 |
